Drawing on PubChem BioAssay (EPA / NIEHS), this text covers AC50 and outcome for ten molecules.

SMILES strings stand for the structures. Several values for one entry are separate records, joined by “and”; a condition that tells them apart may be missing. Equal entries are not always repeated. Results filed as inconclusive are left out. More than one record can exist for a structure, and the calls need not agree. Activity calls are given as the source filed them. Rule for the calls: active = hit-call score of the fitted dose curve at least 0.9, where 1 is the maximum; inconclusive = response in the unintended direction; inactive = score below 0.9.

The term AC50 denotes the concentration at which the activity in the assay is half-maximal.

This experiment has as its system turtle Estrogen Receptor (ERa), gene 101933533. Put plainly: ATG_trERa_XSP2: Attagene TRANS-FACTORIAL Multi-Species (XSP2) HepG2 Assay for turtle Estrogen Receptor (ERa) (AID 2283812).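 Note: actives raise reporter signal above DMSO so AC50 reflects agonist activity.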 As for the experimental part:
ATG_XSP2_multi-species_TRANS is a cell-based, multiplexed assay created by modifying the existing Attagene TRANS-FACTORIAL system to include a panel of nuclear receptors from some or all the following species: human (Homo sapiens), mouse (Mus musculus), frog (Xenopus laevis), zebrafish (Danio rerio), chicken (Gallus gallus), and turtle (Chrysemys picta). The ECOTOX-FACTORIAL format uses HepG2, a human liver cell line, with measurements taken at 24 hours after chemical dosing in a 24-well plate. Xsp2 included 3 nM 6-alpha-fluorotestosterone and 1.5 nM norgestrel to stimulate the androgen receptor.ATG_trERa_XSP2 is one of 29 assay components measured or calculated from the ATG_XSP2_multi-species_TRANS assay. It is designed to make measurements of mRNA induction, a form of inducible reporter, as detected with fluorescence intensity signals by Reverse transcription polymerase chain reaction (RT-PCR) and Capillary electrophoresis technology.The assay endpoint ATG_trERa_XSP2 was analyzed in the positive analysis fitting direction relative to DMSO as the negative control and baseline of activity. Using a type of inducible reporter, measures of mRNA for gain-of-signal activity can be used to understand the reporter gene at the transcription factor-level as they relate to the gene ER. Furthermore, this assay endpoint can be referred to as a primary readout, because this assay has produced multiple assay endpoints where this one serves a reporter gene function. To generalize the intended target to other relatable targets, this assay endpoint is annotated to the nuclear receptor intended target family, where the subfamily is steroidal.
Human liver HepG2 cells are transiently transfected with multiple reporter transcription units (MRTUs) in 6-well plates using FuGene 6 reagent (Roche; 3 ml FuGene/1 mg DNA). The MRTU constructs are regulated by a cis-regulating element (promoter). […] A major difference between the CIS and TRANS system is that in CIS activities of endogenous TFs are measured, whereas the TRANS assay evaluates changes in activities of exogenous, chimeric NR-Gal4 proteins. […] At the end of 24 hour incubation, total RNA was isolated using TriZol reagent (Invitrogen). The isolated RNA is then reverse-transcribed using oligo(dT) primer and Mo-MLV reverse transcriptase (Invitrogen) with DNAse I (Ambion) treatment for 30 min. The one-tenth of the produced cDNA was amplified by PCR using Taq DNA polymerase (Invitrogen) and two reporter sequence-specific primers. The PCR products were fluorescently labeled by primer extension with 6-arboxyfluorescein (6-FAM) 5'-labeled reporter sequence-specific primer (2 min at 95 C, 20 s at 68 C and 10 min at 72 C) and these products were digested with 5U of HpaI (New England Biolabs) for 2h at 37 C. The fragments were purified using Qiaquick PCR columns (Qiagen), analyzed on an ABI 3130xL genetic analyzer (Applied Biosystems) with peak positions identified by using a set of X-rhodamine (ROX)-labeled MapMarker1000 molecular weight standards (BioVentures). The raw capillary electrophoresis data was processed using Attagraph software (Attagene).
For the molecule `COP(=S)(OC)Oc1ccc([N+](=O)[O-])c(C)c1`, the concentration at half-maximal activity (AC50) was 31.9 µM (active). Regarding `CC1(C)CCC(=Cc2ccc(Cl)cc2)C1(O)Cn1cncn1` (stereo unspecified), the call was inactive. As to `COP(=S)(OC)SCn1nnc2ccccc2c1=O`, the AC50 is 16.4 µM (active) and the molecule was called inactive. For `Cc1c(COC(=O)[C@@H]2[C@H](/C=C(\Cl)C(F)(F)F)C2(C)C)cccc1-c1ccccc1`, the half-maximal activity concentration (AC50) is 38.7 µM (active).

`N#Cc1c[nH]cc1-c1cccc2c1OC(F)(F)O2`: the AC50 is 2.37 µM (active) and 1.02 µM (active). For `C=C(C)CN(CC)c1c([N+](=O)[O-])cc(C(F)(F)F)cc1[N+](=O)[O-]`, the AC50 is 4.03 µM (active) and 12.5 µM (active).

In the case of `CCN(CC)C(=O)C(C)Oc1cccc2ccccc12` (stereo unspecified), the AC50 was 10.5 µM (active). As for `CC1(C)C(C=C(Cl)Cl)C1C(=O)OC(C#N)c1cccc(Oc2ccccc2)c1` (stereo unspecified), the half-maximal activity concentration (AC50) is 18 µM (active). On to `CSC(=O)c1c(C(F)F)nc(C(F)(F)F)c(C(=O)SC)c1CC(C)C`, for which the molecule was called inactive. In the case of `CC(C)NC(=O)N1CC(=O)N(c2cc(Cl)cc(Cl)c2)C1=O`, the call was inactive.
